Source: PubChem BioAssay (several laboratories)
PRMT1 inh = PRMT1 methyltransferase inhibitors, primary screen, biochemical, fluorescence polarization | Protein arginine N-methyltransferase 1 (Homo sapiens), Q99873 | recombinant PRMT1, activity-based probe fluorescence polarization | inhibition, % at 2.79 µM | 1.3% of 370,000 active | AID 652257, 2013;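 active = inhibition above about 21% made by adding two undisclosed values, limit read from the data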
Target sequence (Q99873 whole entry, looked up): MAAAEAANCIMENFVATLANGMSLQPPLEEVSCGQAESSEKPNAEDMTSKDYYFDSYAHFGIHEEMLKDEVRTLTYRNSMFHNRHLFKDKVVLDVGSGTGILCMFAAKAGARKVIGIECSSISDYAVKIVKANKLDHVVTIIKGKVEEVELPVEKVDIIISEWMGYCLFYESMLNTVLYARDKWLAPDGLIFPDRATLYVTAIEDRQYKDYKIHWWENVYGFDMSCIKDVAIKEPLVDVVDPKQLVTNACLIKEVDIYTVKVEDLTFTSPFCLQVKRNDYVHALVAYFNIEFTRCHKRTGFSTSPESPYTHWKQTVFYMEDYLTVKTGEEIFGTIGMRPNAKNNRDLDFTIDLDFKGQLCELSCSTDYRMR
NOD2 RIPK2 PPI = NOD2-RIPK2 binding disruptors in cells, primary screen, fluorescence, CHO cells, BLA complementation. inhibition, % at 4.98 µM. AID 624267, 2012. 0.38% of 360,000 active. Receptor-interacting serine/threonine-protein kinase 2 (Homo sapiens), O43353. CCF4 ratio; in the data active = inhibition above about 21%
TLR4-MyD88 BLA = inhibitors of TLR4-MyD88 association in cells, primary screen, cell-based, HeLa CL3-4, BLA complementation, FRET ratio; HeLa CL3-4 TLR4/MyD88 BLA complementation; inhibition, % at 8.4 µM; 0.18% of 200,000 active; AID 861, 2007; in the data active = inhibition above about 25%
TLR9-MyD88 inh = inhibitors of TLR9-MyD88 association in cells, primary screen, cell-based, CHO, BLA complementation, fluorescence; Toll-like receptor 9 (Homo sapiens) + Myeloid differentiation primary response protein …; CCF4 FRET ratio; inhibition, % at 4.98 µM; 0.21% of 340,000 active; AID 504734, 2011;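 active = inhibition above the mean over all tested compounds plus 3 SD, cut at about 21% in these data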
Exocytosis inh = LAMP-1 surface exposure blockers, TALL-104 cells – cell-based, flow cytometry, MLPCN library, primary screen | TALL-104 LAMP-1 surface exposure; cells stimulated with thapsigargin and PMA | inhibition, % at 10 µM | 0.66% of 360,000 active | AID 651702, 2012;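 active = inhibition above about 55%, limit read from the data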
ABHD5 PLIN5 PPI = ABHD5-PLIN5 interaction inhibitors, primary screen, cell lysate, split luciferase complementation, luminescence; inhibition, % at 4 µM; 0.78% of 360,000 active; Split G. princeps luciferase complementation, 4 h; AID 602281, 2012;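 active = inhibition above the mean inhibition across every tested compound plus 3 SD, cut at about 22% in these data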
TLR9-MyD88 cf = TLR9-MyD88 association inhibitors, retest, confirmation, cell-based, CHO, BLA complementation, fluorescence, triplicate. shares compounds with TLR9-MyD88 inh. AID 540250, 2011. CCF4 FRET ratio. inhibition, % at 4.98 µM. 51% of 680 active;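 active = mean inhibition across three repeats above about 21% taken from the earlier screen, limit read from the data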;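 note: blue over green emission ratio reports constitutive TLR9 MyD88 association via BLA complementation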
BLA counter-1 = beta-lactamase reporter inhibitors in CHO cells, artefact control for TLR9-MyD88 binding inhibitor project, cell-based, fluorescence; CHO-BLA cells, CCF4 FRET ratio, BLA reporter; inhibition, % at 4.98 µM; shares compounds with TLR9-MyD88 inh; AID 540251, 2011; 7% of 680 active;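 active = mean inhibition above a 50% cutoff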;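 note: counterscreen of TLR9-MyD88 hits on CMV-driven BLA in CHO-K1 cells; higher means less blue over green ratio so more BLA blockade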
TLR9 CHO cytotox = CHO cell viability loss – luminescence, single concentration, cytotoxicity control for TLR9-MyD88 binding inhibitor project. shares compounds with TLR9-MyD88 inh. TLR9-MyD88 CHO cells cytotoxicity. inhibition, % at 4.98 µM. 39% of 680 active. AID 588336, 2011; in the data active = inhibition above about 11%
NOD2 RIPK2 conf = NOD2-RIPK2 binding disruptors, retest, confirmation, fluorescence, CHO cells, BLA complementation, triplicate; shares compounds with NOD2 RIPK2 PPI; CCF4 FRET; inhibition, % at 4.98 µM; 70% of 1,200 active; AID 624370, 2012;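 active = mean inhibition across replicates above a set limit taken from the earlier primary screen, cut at about 21% in these data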
BLA counter-2 = NOD2-RIPK2 counterscreen BLA reporter activity; shares compounds with NOD2 RIPK2 PPI; CHO BLA reporter, CCF4 FRET ratio; inhibition, % at 4.98 µM; 57% of 1,200 active;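 active = mean inhibition above the low-control mean inhibition plus three low-control SD, cut at about 11% in these data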
Large screens that a line does not name were inactive (follow-up assays come after a bar, where shown). Shown are actives, neighbours in structure and some others; about 2.6% of the full set was active somewhere.

Nc1cccc2c1C(=O)N(c1ccccc1)C2=O	NOD2 RIPK2 PPI 45, TLR9-MyD88 inh 28 (no result: TLR4-MyD88 BLA) | TLR9-MyD88 cf inactive | BLA counter-1 inactive | TLR9 CHO cytotox inactive | NOD2 RIPK2 conf 43 | BLA counter-2 46
Cc1nc2ccccc2n1CCC(=O)O	none
Nc1ccn([C@@H]2O[C@H](C(=O)N[C@H](Cc3ccccc3)C(=O)N3CCSC3)[C@@H](O)[C@H]2O)c(=O)n1	none (no result: NOD2 RIPK2 PPI, TLR4-MyD88 BLA, TLR9-MyD88 inh, Exocytosis inh, ABHD5 PLIN5 PPI)
CCN1C(=O)c2cccc3c(N)ccc(c23)C1=O	PRMT1 inh 172, NOD2 RIPK2 PPI 27, TLR9-MyD88 inh 25 (no result: TLR4-MyD88 BLA) | TLR9-MyD88 cf inactive | BLA counter-1 inactive | TLR9 CHO cytotox inactive | NOD2 RIPK2 conf 35 | BLA counter-2 35
NNC(=O)c1oc2nc(-c3cccs3)cc(-c3ccco3)c2c1N	TLR9-MyD88 inh 21.8 (no result: TLR4-MyD88 BLA) | TLR9-MyD88 cf inactive | BLA counter-1 inactive | TLR9 CHO cytotox inactive
COc1ccc(C2=CC(c3ccco3)n3ncnc3N2)cc1 (stereo not given)	NOD2 RIPK2 PPI 21, TLR9-MyD88 inh 28 (no result: PRMT1 inh) | TLR9-MyD88 cf inactive | BLA counter-1 inactive | TLR9 CHO cytotox inactive
CC1=C(C(=O)OC(C)C)C(c2ccc(Cl)cc2)n2c(s/c(=C\c3ccc(OCC(=O)O)cc3)c2=O)=N1 (stereo not given)	none (no result: TLR4-MyD88 BLA)
NNC(=O)C(=O)/C=C1\NC2(CCCC2)Cc2ccccc21	none (no result: TLR4-MyD88 BLA, TLR9-MyD88 inh)
Clc1ccc(/C=N/NC2=Nc3cccc4cccc2c34)cc1	TLR9-MyD88 inh 29 | TLR9-MyD88 cf inactive | BLA counter-1 inactive | TLR9 CHO cytotox inactive
C#CC(=O)N(c1ccc(OC)c(OC)c1)C(C(=O)NC1CCCC1)c1cccs1 (stereo not given)	none
COc1ccc2nc(C)cc(N/N=C/c3ccc(F)cc3)c2c1	NOD2 RIPK2 PPI 49, TLR9-MyD88 inh 23 (no result: TLR4-MyD88 BLA) | TLR9-MyD88 cf 26 | BLA counter-1 inactive | TLR9 CHO cytotox 19 | NOD2 RIPK2 conf 67 | BLA counter-2 68
COC(=O)[C@]12C[C@H](CC(=O)NCC34CC5CC(CC(C5)C3)C4)C(=O)N(Cc3ccc(Cl)cc3Cl)C1=C[C@H](C1CCCC1)O[C@@H]2C	none (no result: NOD2 RIPK2 PPI, TLR4-MyD88 BLA, TLR9-MyD88 inh, Exocytosis inh, ABHD5 PLIN5 PPI)
C(=N\NC1=Nc2cccc3cccc1c23)/c1ccccc1	none
O=[n+]1c2c(n([O-])c3cc(F)ccc31)CCCC2	none
Nc1cccc2c1C(=O)N(CCOc1ccccc1F)C2=O	NOD2 RIPK2 PPI 33, TLR9-MyD88 inh 27 (no result: TLR4-MyD88 BLA) | TLR9-MyD88 cf inactive | BLA counter-1 inactive | TLR9 CHO cytotox inactive | NOD2 RIPK2 conf 38 | BLA counter-2 49
O=C(NCc1cc(C(F)(F)F)ccc1Cl)c1cccc2c1C(=O)c1ccc(N3CCC(N4CCCCC4)CC3)cc1S2(=O)=O	NOD2 RIPK2 PPI 61, TLR9-MyD88 inh 47 (no result: TLR4-MyD88 BLA) | TLR9-MyD88 cf 43 | BLA counter-1 52 | TLR9 CHO cytotox 24 | NOD2 RIPK2 conf 69 | BLA counter-2 68
